The full list was thinned out, with hits kept by preference.
Pf Dd2 inh – Plasmodium falciparum Dd2 growth inhibition | P. falciparum Dd2 growth, SYBR Green, 72 h | Potency, µM (doses to about 28.9 µM), most hits filed as inhibitors | 4.3% of 120,000 active | AID 1347417; active = well fitted inhibition curve with a large enough effect; note: nearly all actives have a fitted effect of over 65% in size
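Infected erythrocytes (Dd2, 0.3% parasitemia, 2.5% hematocrit final) are added to compound in RPMI-1640/Albumax II medium, grown 72 h at 37C in low oxygen, then lysed with saponin/Triton-X containing SYBR Green and read by fluorescence.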
A number is an active result; i = inactive; [ ] = dose if it differs, or a comment.

SMILES | Pf Dd2 inh
CCCCN(CCCC)S(=O)(=O)c1ccc2oc(C(=O)NCc3ccc(C)cc3)c(C)c2c1 | 8.91µM
CCOC(=O)c1c(C)oc2ncnc(NCCc3ccccc3)c12 | i
Cc1ccccc1C(=O)N1CCC2(C1)C(=O)N(CCc1ccccc1)c1ccccc12 (configuration not stated) | i
O=C(NCCc1ccccc1)C1c2ccccc2C(=O)N(Cc2ccccc2)C12CCCC2 (configuration not stated) | i
CN1CCN(c2nc3c(c(=O)[nH]2)CCN(Cc2cccnc2)CC3)CC1 | i[5.79 µM]
COCC(=O)N1CCN(C(=O)CSCC(=O)O)C[C@H]1C(=O)N[C@H]1CCCNC1=O | i
CCOC(=O)C1=C(C)N=C2SC=C(CC(=O)NCc3ccco3)N2C1c1ccccc1F (configuration not stated) | i
O=C(NC1C[C@H]2CC[C@@H](C1)N2C(=O)c1ccoc1)c1ccncc1 (some centres not stated) | i
Cc1ccc2nc(N(Cc3cccnc3)C(=O)C3COc4ccccc4O3)sc2c1 (configuration not stated) | i
COc1ccc(CC(=O)NCC(c2cccs2)S(=O)(=O)c2ccc(F)c(C)c2)cc1 (configuration not stated) | i
CC(C)NC(=O)N1CC[C@H](c2nc3ccc(F)cc3[nH]2)C1 | i
CN1CCC(Oc2ncccc2C(=O)O)CC1 | i
COc1ccc(N2CC(c3noc(-c4cccc(OC)c4)n3)CC2=O)cc1 (configuration not stated) | i
C1CNCC(Cc2nc(C3CCOCC3)no2)C1 (configuration not stated) | i
CCn1cc(CN(C)C(=O)c2oc3c(C)c(C)ccc3c2C)cn1 | i
COc1ccc2cnn(CC(=O)NC3CCCc4c3[nH]c3ccccc43)c(=O)c2c1OC (configuration not stated) | i
O=C(c1ccccc1)c1ccc2nc(N3CCN(c4ccc(F)cc4)CC3)c3nncn3c2c1 | 11.2µM
COc1cccc(CN2CCc3nc(Nc4ccc5c(c4)OCCO5)ncc3C2)c1 | i
CCN(CC)CCOC(=O)c1ccc(NC(=O)CSc2cc(=O)n(CC)c3ccccc23)cc1 | i
O=C(O)C[C@@H]1CCN(C(=O)Nc2ccccc2)C[C@@H]1CCN1CCC(n2c(=O)[nH]c3ccccc32)CC1 | i
Cc1ccc(C(=O)N2CCC(CCC(=O)O)CC2)cc1 | i
O=S(=O)(c1ccc(Cl)cc1)c1nc(-c2ccccc2Br)oc1NCc1ccccc1 | 10µM
Cc1ccc(C)c(C(=O)N2CCC(c3n[nH]c(=O)n3-c3ccccc3)CC2)c1 | i
COCCOC1CCOC2(CCN(C(=O)c3cc(C)nn3C)CC2)C1 (configuration not stated) | i
COCc1cc(CNC(=O)c2ccc(C3CCNC3)cc2)[nH]n1 (configuration not stated) | i
SMILES | Pf Dd2 inh
O=C(Nc1ccc(F)cc1)N1CC2CC(C1)[C@H]1CCCC(=O)N1C2 (some centres not stated) | i
O=S1(=O)c2ccccc2N(Cc2ccccc2)c2ccccc21 | i
COc1ccc(-n2c(SCC(=O)N3CCCc4ccccc43)nc3c([nH]c4ccccc43)c2=O)cc1 | i
Cc1nc(C)c(C(=O)N2CCC3(CC2)CC(N2CCCCC2)CCO3)s1 (configuration not stated) | i
COc1ccc(NC(=O)c2cc(CN3CCCC3)on2)cc1Cl | i[5.79 µM]
COCc1noc([C@@H]2CN(Cc3ccc(F)c(OC)c3)C[C@H]2C(N)=O)n1 | i
CCC(C)NC(=O)C(NC(=O)c1cccc(OC)c1)C1CCN(C(=O)c2cccc(C)c2)CC1 (configuration not stated) | i
CCCN(CCC)CC(O)Cn1cc(/C=C/C(=O)c2ccc(Br)cc2)c2ccccc21 (configuration not stated) | 3.2µM
Cc1ccc(NC(=O)CN2C(=O)NC3(CCCCC3)C2=O)c(Cl)c1 | i
CCCc1ccc2oc(C(=O)N(C)CCC3CCCCO3)c(C)c2c1 (configuration not stated) | 10µM
O=C(NC1CCCC1)N1CCC(c2noc(C3CC3)n2)C1 (configuration not stated) | i[5.79 µM]
Cc1ccc(-c2ccccc2C=O)cc1Cl | i
CCOc1cc(=O)n2c(c1C(=O)NCc1cc(OC)ccc1OC)CCCC2 | i
CCc1ccccc1NC(=O)C1CCC(CNS(=O)(=O)c2ccc3c(c2)CC(C)N3C(C)=O)CC1 (configuration not stated) | i
Cc1ccc(-c2nnc(Nc3ccc(Cl)cc3)c3ccccc23)cc1S(=O)(=O)NCC1CCCO1 (configuration not stated) | i
CCCCN(CC)CCNC(=O)C1CCCN(S(=O)(=O)c2cccc3nsnc23)C1 (configuration not stated) | i
CCc1csc(CNC(=O)c2ccc(N3C[C@@H](C)O[C@@H](C)C3)nc2)n1 | i
COCCOCc1nc(C2CCCN2)no1 (configuration not stated) | i
COc1cc(CN2CCc3nc(N4CCN(c5ccccc5F)CC4)ncc3C2)ccc1OC(C)C | i
O=C(COc1ccc(-c2nnc3n2CCCC3)cc1)N1CCN(c2ccc(F)cc2)CC1 | 3.2µM
OC1(CN2CCN(c3cccc(C(F)(F)F)c3)CC2)CNCCOC1 (configuration not stated) | i
CCc1noc(-c2cn(C3CCCN(C(=O)c4cc(C)cc(C)c4)C3)nn2)n1 (configuration not stated) | i
CCOc1ccc(-c2cnc(-c3cnc(CC)nc3)[nH]2)cc1OCC | 10µM
O=C(Cc1ccc(F)cc1)N1CCC2(CC1)NC(=O)N(c1ccc(F)cc1)N2 | i
CCOc1ccc(NC(=O)Cn2c(=O)n(CCc3ccccc3)c(=O)c3c4c(sc32)CCCC4)cc1 | i
SMILES | Pf Dd2 inh
COCc1nncn1C1CCN(S(=O)(=O)c2ccc(OC)c(Cl)c2)CC1 | i
CCOC(=O)C1(Cc2ccccc2C(F)(F)F)CCN(C(C)Cc2cccc(C)n2)CC1 (configuration not stated) | 12.6µM
Fc1ccc(C2Cn3nnc(-c4nc(-c5cccc(C(F)(F)F)c5)no4)c3CO2)cc1 (configuration not stated) | i
Cc1scc(CN2CCN(c3ccc(F)cc3)CC2)c1C | i
O=C(CSc1nc2c([nH]c3ccccc32)c(=O)n1-c1ccccc1)Nc1ccc2c(c1)OCO2 | 11µM
CCOc1ccc(-c2cn3c(n2)sc2cc(C(=O)NC4CCCc5ccccc54)ccc23)cc1 (configuration not stated) | i
CC(=O)N1CCc2c(sc3c2c(=O)n(-c2ccccc2C)c(=O)n3Cc2cccc(F)c2)C1 | i
COC(=O)[C@@H]1Cc2c([nH]c3ccccc23)[C@H]2C[C@@H](N3CCCCC3)C[C@@H](c3ccccc3F)N21 | 4µM
CC(C)OCCCNC(=O)c1ccc2c(c1)N(S(C)(=O)=O)CC2 | i
COc1ccc(Nc2ncnc3sc4c(c23)CCCC4)cc1 | i
O=c1c2ccccc2nc2sc(Nc3cccc(C(F)(F)F)c3)nn12 | i
O=C1NCCCCCCN(C(=O)c2cccs2)[C@H]2C[C@H](c3nc(-c4cnccn4)no3)C[C@@H]12 | i
COc1ccc(C(=O)NC2CCN(c3cc(-c4ccc(Cl)cc4)[nH]n3)C2)c(OC)c1 (configuration not stated) | 5µM

Compound activity as filed in PubChem BioAssay.
